Consider eleven substances from ChEMBL document CHEMBL1201862, “PubChem BioAssay data set” (2004).

About 2,300 (4%) of roughly 57,000 sequences were called active. Rule as the data show it: active = GI50 up to about 1.1 µM and inactive = higher. Not all results are given here. Measured potencies and affinities stand elsewhere.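 How tested: cells in 96-well plates exposed to compound for 48 hours at five concentrations. GI50 is the concentration that inhibits growth by half.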

The test concerns SK-MEL-28. As to the kind of experiment: NCI tumour cell line growth inhibition, 48 h.
“[Bis(aminomethyl)diethylsilane]tetrachloroplatinum(IV), CHEMBL2146203” displayed a GI50 of 1.72 µM. For CISPLATIN, CHEMBL11359, the GI50 is 4.43 µM. In the case of “[Bis(aminomethyl)tetramethylenesilane]dichloropaltinum(II), CHEMBL2146205”, the GI50 amounted to 20.3 µM.

With “[Bis(aminomethyl)pentamethylenesilane]dichloropaltinum(II), CHEMBL2146202”, the GI50 turned out to be 3.85 µM. “[Bis(aminomethyl)ethylmethylsilane]tetrachloroplatinum(IV), CHEMBL2146192” gave a GI50 of 2.76 µM. “[Bis(aminomethyl)pentamethylenesilane]tetrachloropaltinum(IV), CHEMBL2146204” displayed a GI50 of 1.23 µM. In turn, “cis-Bis[[(trimethylsilyl)methyl]amino]tetrachloroplatinum(IV), CHEMBL2146191” gave a GI50 of 2.86 µM. “[Bis(aminomethyl)dimethylsilane]tetrachloroplatinum(IV), CHEMBL2146190” had a GI50 of 10.2 µM. “[Bis(aminomethyl)tetramethylenesilane]tetrachloropaltinum(IV), CHEMBL2146189” gave a GI50 of 2.85 µM. “mu-(1,7-nanodiamine-N,N')bis-(cis-aminedichloroplatimum (II)), CHEMBL2146215” gave a GI50 of 10.2 µM.

With “[Bis(aminomethyl)dimethylsilane]dichloroplatinum (II), CHEMBL2146201”, the GI50 is 21.6 µM.
